Source: PubChem BioAssay (NCATS)
Where “and” joins values, the source holds several entries; their conditions need not be identical. Equal values may be shown once. Results filed as inconclusive are left out. A call without a number means that no potency is given here. Unmarked numbers belong to inactive results. Calls of active or inactive are those of the source. The call rests on the fitted dose curve; in most records, active means well fitted curve in the direction sought with a large enough effect; inconclusive means small, poorly fitted or top-dose-only effect, or another doubt; inactive means no such curve, though single readings can be large; an effect the other way counts as inactive or inconclusive.

Key:
[1] = Viability qHTS for spleen associated tyrosine kinase inhibitor (SYKi) naive MV4-11 cells (AID 1963823); further: nearly all actives have a fitted effect of over 40% in size
In short: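 Luminescence from CellTiter-Glo, developed 10 min at room temperature, gave viability of MV4-11 cells never exposed to SYK inhibitor. Cells (500/well) had been incubated with compounds for 72 hr under standard culture conditions.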

[2] = Quantitative highthroughput screen to assess conditional lethalithy of NOMO1 cells grown in RPMI1640 with untreated serum (RPMI+s) (AID 1963876); further: nearly all actives have a fitted effect of over 35% in size
In short: (§1)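 Each medium arm—HPLM with 10% dialyzed FBS, or RPMI1640 with 5 mM glucose and 10% untreated or dialyzed FBS—was screened against an 11-point, 3-fold compound titration for 48 h at 37 °C, with CellTiter-Glo luminescence as endpoint.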

[3] = Quantitative highthroughput screen to assess conditional lethalithy of NOMO1 cells grown in RPMI1640 with dialyzed fetal bovine serum (RPMI+ds) (AID 1963877); further: nearly all actives have a fitted effect of over 30% in size; on Viability: series mostly up to about 46 µM
In short: as §1

[4] = Quantitative highthroughput screen to assess conditional lethalithy of NOMO1 cells grown in Human Plasma-Like Medium with dialyzed fetal bovine serum (HPLM+ds) (AID 1963878); further: nearly all actives have a fitted effect of over 35% in size
In short: as §1

[5] = Quantitative highthroughput screen to assess conditional lethalithy of P12 Ichikawa cells grown in Human Plasma-Like Medium with dialyzed fetal bovine serum (HPLM+ds) (AID 1963879); details: Potency: viability; further: nearly all actives have a fitted effect of over 35% in size; on Viability: series mostly up to about 46 µM
In short: as §1

[6] = Cellular viability qHTS for adrenocortical cancer (ACC) cell line NCI-H295R (AID 1963990); further: nearly all actives have a fitted effect of over 60% in size
In short: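 Readout: CellTiter-Glo luminescence, 20 min RT. Exposure: 48 h, 37C/5% CO2. Cells: NCI-H295R, ITS-DMEM serum-free. Range: up to 46 uM. Analysis: 4PL fit, IC50 plus efficacy.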

[7] = Quantitative highthroughput screen to assess conditional lethalithy of P12 Ichikawa cells grown in RPMI1640 with dialyzed fetal bovine serum (RPMI+ds) (AID 1963880); details: Potency: P12-Ichikawa viability; further: nearly all actives have a fitted effect of over 35% in size
In short: as §1

[8] = Quantitative highthroughput screen to assess conditional lethalithy of P12 Ichikawa cells grown in RPMI1640 with untreated serum (RPMI+s) (AID 1963881); details: Potency: viability; further: nearly all actives have a fitted effect of over 35% in size; on Viability: series mostly up to about 46 µM
In short: as §1

[9] = Quantitative highthroughput screen to assess conditional lethalithy of SEM cells grown in Human Plasma-Like Medium with dialyzed fetal bovine serum (HPLM+ds) (AID 1963882); further: nearly all actives have a fitted effect of over 35% in size; on Viability: series mostly up to about 46 µM
In short: as §1

[10] = Quantitative highthroughput screen to assess conditional lethalithy of SEM cells grown in RPMI1640 with unreated serum (RPMI+s) (AID 1963883); further: nearly all actives have a fitted effect of over 35% in size
In short: as §1

[11] = Quantitative highthroughput screen to assess conditional lethalithy of SEM cells grown in RPMI1640 with dialyzed fetal bovine serum (RPMI+ds) (AID 1963884); further: nearly all actives have a fitted effect of over 35% in size; on Viability: series mostly up to about 46 µM
In short: as §1

[12] = Cellular viability qHTS for adrenocortical cancer (ACC) cell line SW-13 (AID 1963989); details: SW-13 ACC cells viability, CellTiter-Glo, 48 h; activity (max response): hits give low values; further: nearly all actives have a fitted effect of over 65% in size;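 on activity (max response): cells grown in serum-free medium with ITS supplement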
In short: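 Compound titrations (up to 46 uM final, in DMSO) were applied to SW-13 cells for 48 h at 37C/5% CO2. Reading used CellTiter-Glo after 20 min at room temperature; fitted curves yielded IC50 and efficacy.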
Potency means the concentration at half of the fitted maximal effect.

Compound	Potency [1]	Potency [2]	Potency [3]	Potency [4]	Potency [5]	Potency [6]	Potency [7]	Potency [8]	Potency [9]	Potency [10]	Potency [11]	activity (max response) [12]	Potency [12]
Oc1ccc2ccccc2c1SSc1c(O)ccc2ccccc12	5.9 µM (active) and 11.6 µM (active)	inactive	inactive	inactive	inactive	31600 nM (active)	–	–	–	–	–	–	–
NC(=O)c1cccc(-c2cccc(OC(=O)NC3CCCCC3)c2)c1	inactive	inactive	inactive	inactive	332 nM (active)	inactive	–	–	–	–	–	–	–
O=C(O)c1cc(=O)[nH]c(=O)[nH]1	inactive	inactive	inactive	inactive	inactive	inactive	inactive	inactive	inactive	inactive	inactive	–	–
C[C@@H](CN1CC(=O)NC(=O)C1)N1CC(=O)NC(=O)C1	inactive	469 nM (active)	332 nM (active)	148 nM (active)	372 nM (active)	–	–	833 nM (active)	93.5 nM (active)	66.2 nM (active)	74.3 nM (active)	3.22% and 6.64%	–
O=C(CCCCCCC(=O)Nc1cccnc1)NO	3.32 µM (active)	20900 nM (active)	20900 nM (active)	18700 nM (active)	7430 nM (active)	4470 nM (active)	7430 nM (active)	8330 nM (active)	8330 nM (active)	–	6620 nM (active)	–	12600 nM (active)
Cc1onc(-c2ccccc2Cl)c1C(=O)N[C@@H]1C(=O)N2[C@@H]1SC(C)(C)[C@@H]2C(=O)O	inactive	inactive	inactive	inactive	inactive	inactive	inactive	inactive	inactive	inactive	inactive	0.896%	–
Clc1ccc(C(c2ccccc2Cl)C(Cl)Cl)cc1 (stereo not given)	inactive	inactive	inactive	inactive	inactive	13000 nM (active)	inactive	inactive	–	–	–	-27.3%	–
COCCn1c2c([n+](Cc3cnccn3)c1C)C(=O)c1ccccc1C2=O	0.0093 µM (active)	132 nM (active)	105 nM (active)	66.2 nM (active)	235 nM (active)	2820 nM (active)	187 nM (active)	166 nM (active)	16.6 nM (active)	66.2 nM (active)	41.8 nM (active)	–	–
NC(=O)c1cccc(-c2cc(Nc3ccc(OC(F)(F)F)cc3)ncn2)c1	10.3 µM (active) and 5.25 µM (active)	inactive	inactive	inactive	inactive	–	inactive	inactive	–	–	–	–	15800 nM (active)
O=C1c2ccccc2-[n+]2ccc3c([nH]c4ccccc43)c21	0.82 µM (active)	6620 nM (active)	5900 nM (active)	5260 nM (active)	8330 nM (active)	2820 nM (active)	9350 nM (active)	8330 nM (active)	2640 nM (active)	–	–	–	2820 nM (active)
C[C@H](NC(=O)[C@@H](O)c1cc(F)cc(F)c1)C(=O)N[C@@H]1C(=O)N(C)c2ccccc2-c2ccccc21	inactive	inactive	inactive	inactive	inactive	inactive	inactive	inactive	inactive	inactive	–	-11.3%	–
COc1ccnc(CS(=O)c2nc3ccc(OC(F)F)cc3[nH]2)c1OC (stereo not given)	inactive	inactive	inactive	inactive	inactive	inactive	inactive	inactive	inactive	inactive	–	-15.5% and -5.64%	–
Nc1cc(C(F)(F)F)c(-c2cc(N3CCOCC3)nc(N3CCOCC3)n2)cn1	2.06 µM (active) and 1.86 µM (active)	1870 nM (active)	1870 nM (active)	1180 nM (active)	1320 nM (active)	3160 nM (active)	1320 nM (active)	–	935 nM (active)	1050 nM (active)	833 nM (active)	–	2000 nM (active)
Cc1c(CCOc2ccc(C(=O)O)cc2)c2cc(Cl)ccc2n1C(c1ccccc1)c1ccccc1	inactive	inactive	inactive	–	14800 nM (active)	inactive	inactive	inactive	inactive	inactive	inactive	-0.782%	–
N[C@@H](Cc1ccc(O)c(O)c1)C(=O)O	inactive	inactive	inactive	–	inactive	inactive	inactive	inactive	inactive	inactive	inactive	3.64%	–
CC1(C)Cc2c(sc(NC(=S)NC(=O)c3ccccc3)c2C(=O)O)CO1	14.8 µM (active)	inactive	inactive	inactive	inactive	inactive	inactive	inactive	inactive	–	inactive	11%	–
